# What was measured:
# Conditions in all cases: concentration: 1 μM, replicates: in singlicate; n = 1
# [1] = system: T1, LOK
# T1 construct: gene STK10
# [2] = system: LRRK2
# [3] = system: LTK
# [4] = system: LYN
# [5] = system: T2, LZK
# T2 construct: gene MAP3K13
# [6] = system: MAK
# [7] = system: MAP3K15
# [8] = system: MAP3K1
# [9] = system: MAP3K2
# [10] = system: MAP3K3
# [11] = system: MAP3K4
# [12] = system: MAP4K2
# [13] = system: MAP4K3
# [14] = system: MAP4K4
# [15] = system: MAP4K5
# [16] = system: MAPKAPK2
# [17] = system: MAPKAPK5
# [18] = system: MARK1
# [19] = system: MARK2
# [20] = system: MARK3
# 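Note: KINOMEscan kinase panel screen.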
SMILES,%Inh [1],%Inh [2],%Inh [3],%Inh [4],%Inh [5],%Inh [6],%Inh [7],%Inh [8],%Inh [9],%Inh [10],%Inh [11],%Inh [12],%Inh [13],%Inh [14],%Inh [15],%Inh [16],%Inh [17],%Inh [18],%Inh [19],%Inh [20]
O=C(Nc1ccc2c(c1)OCO2)NC1CCN(c2ccnc(NCc3ccc(F)cc3)n2)CC1 [GSK1379859],0%,0%,1%,4%,0%,79%,0%,8%,0%,0%,0%,0%,0%,3%,0%,13%,0%,8%,0%,0%
Nc1ncnc2c1ncn2-c1cccc(F)c1 [SKF-97560],0%,31%,0%,0%,13%,0%,0%,16%,3%,5%,16%,38%,0%,0%,0%,0%,39%,0%,0%,0%
COc1cc2ncn(-c3cc(OCc4ccncc4)c(C(N)=O)s3)c2cc1OC [GSK336313],0%,0%,2%,0%,0%,23%,11%,25%,0%,0%,0%,0%,0%,0%,3%,5%,0%,0%,0%,0%
CN(C)c1cc(-c2ccc3c(N)n[nH]c3c2)nc(N)n1 [GSK2219329],0%,0%,4%,0%,10%,16%,0%,0%,0%,0%,0%,0%,0%,9%,7%,0%,0%,0%,0%,0%
COc1ccc(-c2coc3ccc(-c4nnc(SCc5cccc(C#N)c5)o4)cc23)cc1,4%,0%,0%,0%,9%,36%,0%,7%,24%,12%,11%,0%,13%,13%,12%,0%,18%,20%,18%,10%
O=C(Nc1n[nH]c2nc(-c3ccccc3)c(Br)cc12)C1CC1 [SB-708998],0%,29%,4%,3%,0%,12%,3%,0%,7%,4%,0%,1%,0%,17%,13%,0%,0%,0%,0%,0%
COc1ccc(-n2cnc3c(N)ncnc32)cc1 [SKF-97236],0%,17%,20%,0%,0%,0%,13%,9%,8%,8%,0%,22%,0%,17%,19%,15%,0%,15%,0%,0%
CCCC(=O)Nc1n[nH]c2ncc(-c3cccc4ccccc34)cc12 [SB-642057],0%,0%,0%,0%,0%,22%,0%,7%,2%,0%,34%,0%,12%,8%,7%,8%,0%,2%,0%,0%
Nc1nccc2scc(-c3ccc4c(c3)CCN4C(=O)Cc3ccccc3)c12 [GSK2576924],21%,0%,69%,0%,1%,23%,9%,0%,12%,0%,10%,6%,17%,24%,48%,6%,0%,0%,1%,1%
Nc1nc(-c2ccccc2F)c(-c2ccnc3ccccc23)s1 [GW560459],0%,8%,22%,0%,30%,23%,0%,3%,0%,0%,1%,0%,0%,11%,0%,9%,0%,0%,0%,4%
CCn1c(-c2ccoc2)nc2cnccc21 [SB-733887],0%,0%,1%,4%,0%,18%,0%,14%,3%,0%,0%,0%,0%,11%,5%,16%,0%,0%,0%,3%
CCn1c(-c2nonc2N)nc2ccccc21 [SB-693162/GW549034],11%,83%,4%,0%,55%,0%,54%,46%,25%,31%,0%,4%,0%,0%,0%,0%,33%,0%,25%,0%
CCC(=O)c1c(-c2ccccc2)c2cc(Cl)ccc2c(=O)n1Cc1ccc(C(=O)O)cc1,0%,0%,0%,0%,0%,4%,0%,0%,0%,0%,0%,12%,0%,0%,0%,0%,17%,0%,3%,0%
CCC(=O)c1c(-c2ccccc2)c2cc(Cl)ccc2c(=O)n1Cc1cc(C(=O)NC2CC2)n(C)n1,19%,3%,16%,0%,31%,32%,11%,9%,10%,12%,23%,0%,30%,0%,0%,8%,0%,13%,0%,0%
COc1cc2ncn(-c3cc(OCc4ccc(S(C)(=O)=O)cc4)c(C(N)=O)s3)c2cc1OC [GW869979],20%,29%,0%,26%,3%,0%,0%,8%,9%,0%,0%,26%,0%,0%,0%,0%,31%,0%,10%,0%
Cc1cccc(-c2nc(Nc3ccc4c(cnn4C)c3)c3ccccc3n2)n1 [GW876731],10%,0%,0%,5%,0%,29%,0%,0%,12%,10%,10%,0%,0%,0%,0%,0%,0%,12%,0%,34%
COc1cc2nccc(Nc3cccc(Oc4ccccc4)c3)c2cc1OC.Cl [GW284543],0%,48%,0%,0%,0%,12%,0%,0%,0%,0%,0%,0%,0%,0%,0%,15%,0%,0%,8%,31%
O=C(NCc1cccs1)c1cc(C(=O)c2c(Cl)cccc2Cl)c[nH]1 [GW823670],21%,0%,11%,1%,0%,0%,0%,0%,0%,0%,0%,0%,0%,0%,3%,0%,0%,0%,0%,50%
Nc1ncnc2c1ncn2-c1cccc2ccccc12 [SKF-97184],3%,4%,0%,15%,34%,30%,9%,5%,18%,0%,2%,0%,0%,0%,0%,0%,0%,23%,0%,52%
OCCCNc1nccc(-c2c(-c3cccc(C(F)(F)F)c3)nn3cc(C(F)(F)F)ccc23)n1 [GW630813],0%,0%,4%,0%,43%,16%,0%,0%,0%,0%,4%,0%,0%,6%,2%,7%,0%,0%,0%,0%
CCS(=O)(=O)c1ccc(OC)c(Nc2ncc(-c3ccc(F)cc3)o2)c1.Cl [GW591947],0%,0%,0%,0%,0%,80%,0%,0%,0%,0%,22%,0%,0%,5%,0%,1%,0%,0%,0%,0%

SMILES,%Inh [1],%Inh [2],%Inh [3],%Inh [4],%Inh [5],%Inh [6],%Inh [7],%Inh [8],%Inh [9],%Inh [10],%Inh [11],%Inh [12],%Inh [13],%Inh [14],%Inh [15],%Inh [16],%Inh [17],%Inh [18],%Inh [19],%Inh [20]
CN1C(=O)C(Nc2ccccc2)=C(c2ccccc2)C1=O [SB-300079],0%,0%,0%,0%,0%,0%,0%,0%,21%,0%,0%,0%,0%,0%,0%,0%,0%,10%,0%,23%
Cc1c(Cn2c(C)nn3c(=O)cc(N4CCO[C@H](C)C4)nc23)cccc1C(F)(F)F [GSK2373690],0%,31%,0%,0%,0%,0%,26%,7%,2%,0%,43%,0%,0%,3%,0%,23%,0%,0%,0%,0%
Cc1nnc(-c2ccc(C)c(-c3ccc(C(=O)O)cc3)c2)o1 [GW608005],100%,46%,0%,0%,0%,19%,14%,0%,0%,0%,8%,0%,0%,10%,0%,1%,0%,4%,0%,0%
COc1cccc(C2=C(N(C)c3ccccc3)C(=O)NC2=O)c1 [SB-334865],0%,0%,0%,0%,32%,24%,0%,1%,4%,0%,12%,0%,0%,0%,0%,17%,0%,0%,0%,0%
O=c1cc(N2CCOCC2)nc2n(Cc3ccc(F)c(Cl)c3)ccn12 [GSK2297099],0%,0%,0%,2%,0%,28%,0%,4%,10%,0%,25%,0%,0%,0%,0%,2%,0%,0%,0%,0%
Fc1cccc(CSc2nnc(-c3ccc4c(c3)CCO4)o2)c1,9%,10%,16%,19%,0%,5%,15%,26%,2%,2%,0%,8%,0%,0%,0%,25%,16%,0%,20%,5%
Cc1nn2c(=O)cc(N3CCOCC3)nc2n1Cc1cccc(Cl)c1Cl [GSK2342769],0%,22%,0%,0%,0%,20%,9%,17%,16%,0%,7%,0%,0%,0%,0%,15%,0%,0%,0%,0%
COC(=O)c1c(-c2ccccc2)c2cc(Br)ccc2c(=O)n1Cc1ccc(S(C)(=O)=O)cc1,6%,11%,9%,14%,33%,34%,26%,27%,0%,32%,9%,0%,0%,19%,0%,4%,2%,1%,0%,11%
COc1cc2ncn(-c3cc(OCCCc4ccccc4)c(C(N)=O)s3)c2cc1OC [GSK205189],40%,5%,0%,0%,0%,4%,0%,22%,0%,0%,16%,0%,0%,14%,39%,7%,0%,0%,0%,0%
O=C(Nc1n[nH]c2nc(-c3ccccc3)c(Cl)cc12)C1CC1 [SB-734909],21%,0%,0%,0%,0%,3%,60%,37%,14%,33%,5%,0%,15%,1%,9%,22%,0%,30%,0%,0%
Nc1n[nH]c2ncc(-c3ccccc3)cc12 [SB-517081],0%,0%,0%,0%,0%,17%,0%,6%,15%,0%,3%,0%,0%,0%,0%,19%,0%,0%,0%,0%
C[C@@H]1CC[C@H](C(=O)NC2CCCCC2)CN1c1cc(-c2ccc3c(N)n[nH]c3c2)nc(N)n1 [GSK2291363],0%,0%,0%,0%,0%,25%,0%,21%,20%,0%,28%,0%,0%,7%,0%,0%,0%,3%,3%,0%
COc1cc(Nc2nccc(N3CCC(NC(=O)C(C)c4ccc(Cl)cc4)C3)n2)cc(OC)c1OC (stereo not drawn) [GSK1379757],0%,0%,28%,0%,0%,17%,0%,1%,0%,0%,0%,0%,0%,8%,5%,14%,0%,0%,0%,0%
CCS(=O)c1ccc(-c2coc3ccc(-c4nnc(C)o4)cc23)cc1 (stereo not drawn),17%,5%,0%,0%,34%,15%,0%,3%,8%,20%,0%,0%,0%,5%,4%,0%,7%,4%,8%,17%
COc1cc2nccc(Nc3ccc(OCc4ccc(NC(C)=O)cc4)cc3)c2cc1OC.Cl [GW440135],0%,0%,0%,23%,24%,0%,0%,0%,18%,0%,37%,1%,0%,0%,0%,28%,0%,0%,0%,0%
COc1ccc(-c2cc3c(C)nc(N)nc3n([C@H]3CC[C@H](OCCO)CC3)c2=O)cn1,9%,0%,9%,0%,0%,0%,0%,0%,0%,0%,4%,0%,30%,0%,0%,0%,0%,0%,1%,0%
COc1cc(Nc2ccnc3ccc(C(F)(F)F)cc23)cc(OC)c1OC [GW577382],18%,27%,0%,25%,30%,12%,3%,4%,0%,0%,7%,1%,0%,15%,4%,0%,0%,8%,0%,0%
FC(F)(F)c1ccc(-c2ncn(CCCN3CCOCC3)c2-c2ccncc2)cc1 [SB-217780],10%,0%,23%,3%,0%,29%,7%,12%,8%,0%,7%,0%,0%,0%,0%,12%,22%,9%,0%,3%
COc1cccc(C2=C(Nc3cccc(C(=O)O)c3)C(=O)NC2=O)c1 [SB-390770],22%,27%,32%,0%,0%,33%,1%,25%,0%,3%,20%,0%,11%,12%,15%,6%,0%,15%,0%,0%
Nc1nc(N)c2nc(-c3ccccc3)[nH]c2n1 [SKF-12778],14%,18%,5%,3%,0%,3%,12%,9%,26%,13%,26%,26%,0%,26%,21%,13%,5%,1%,0%,0%
COc1cc(Nc2nccc(N3CCC(NC(=O)C4COc5ccccc5O4)C3)n2)cc(OC)c1OC (stereo not drawn) [GSK1379761],0%,0%,38%,19%,58%,44%,0%,2%,10%,0%,22%,0%,2%,6%,0%,0%,0%,0%,0%,0%
